# Reference: PubChem BioAssay (NCI)
# Compounds without any hit were thinned out: in the full panel of roughly 83,000, 20% have a hit.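 How to read the values: 0–100, growth inhibition (40 = 60% inhibited); 0, no net growth; -100 to 0, cell death (-40 = 40% of starting cells died; -100 = all dead).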 A number with no mark means an inactive call. Activity calls are given as the source filed them. How the source made its calls: active means growth percent below 10; inactive means the rest.
# System: MDA-MB-468 breast
# Assay: NCI-60 one-dose screen, 48 h (100 = growth as untreated, 0 = no growth, -100 = all killed)
# Conditions: 10 µM unless noted
row,Structure (SMILES),growth
1,O=C(Nc1cccc(Cl)c1)Nc1nc2ccc([N+](=O)[O-])cc2s1,-29.1% (active)
2,CCc1cc2c(cc1N1CCC(N3CCOCC3)CC1)C(C)(C)c1[nH]c3cc(C#N)ccc3c1C2=O,-38.2% (active)
3,O=C(O)C(CCc1ccccc1)NCc1ccccc1 (configuration not stated),108%
4,COc1ccccc1CNc1c2ccccc2nc2ccccc12,28.3%
5,COc1cc(C2C3=C(COC3=O)N(CCO)c3cc4c(cc32)CCC4)cc(OC)c1OC (configuration not stated),0.574% (active)
6,O=C1C=CC2(NN=C(c3ccccc3)N2c2cccc(Cl)c2)c2cccc(O)c21 (configuration not stated),76.1%
7,COc1ccc(CN2CCc3c(Sc4ccccc4)nc(N)nc3C2=O)c(OC)c1,48.2%
8,N#CCCN1C/C(=C/c2ccc(Br)cc2)C(=O)/C(=C/c2ccc(Br)cc2)C1,-71.3% (active)
9,Cc1cc(Nc2nc(C(=O)Nc3ccccc3)nc3ccccc23)n[nH]1,68.9%
10,COc1ccc(C(=O)CC(c2ccccc2)C(C#N)c2ccccc2)cc1 (configuration not stated),69.8%
11,CCn1c2ccccc2c2cc(C(O)c3cccc4ncccc34)ccc21 (configuration not stated),14.2%
12,NC(=O)c1c(Nc2ccccc2)nn2cc(-c3nc4ccccc4s3)c(N)nc12,101%
13,CCOC(=O)c1cnc2c(OC)ccc(OC)c2c1Cl,113%
14,CC(=O)c1ccc(Nc2nc(SCC(C)C)nc(-c3ccccc3)c2C#N)cc1,73.7%
15,C=C(C)[C@@H]1CC[C@]2(C)[C@H](CC=C3[C@@H]4CC(C)(C)CC[C@]4(CO)CC[C@]32C)[C@@]1(C)CCCN,-56.3% (active)
16,Cc1cc(SCc2ccc(Cl)cc2Cl)nc(SCc2ccc(Cl)cc2Cl)n1,104%
17,COc1cc(C2CC(c3ccc4c(c3)OCO4)=NN2c2ccccc2)cc(OC)c1OC (configuration not stated),75.7%
18,CCNc1ccc(-c2nc3ccccc3n3cccc23)cc1,2.19% (active)
19,C=C1C(=O)O[C@H]2[C@H]1CC/C(Cn1cc(-c3ccccc3C(F)(F)F)nn1)=C\CC[C@@]1(C)O[C@@H]21,-56.1% (active)

row,Structure (SMILES),growth
1,CCOC(=O)CNS(=O)(=O)CC(=O)c1ccccc1,54.1%
2,CCCc1nn(C)c2c(=O)[nH]c(-c3cc(S(=O)(=O)N4CCN(C)CC4)ccc3OCC)nc12,110%
3,Nc1c(N)c2ccccc2c2ccccc12,103%
4,Clc1nc2ccccc2nc1-c1nnc(C2CCCCC2)o1,7.71% (active)
5,CC[C@@H]1O[C@H](O[C@@H](c2cnc[nH]2)[C@H](NC(=O)c2nc([C@H](CC(N)=O)NC[C@@H](N)C(N)=O)nc(N)c2C)C(=O)N[C@H](C)[C@H](O)[C@H](C)C(=O)N[C@@H](C(=O)NCCc2nc(-c3nc(C(=O)NCCCCN=C(N)N)cs3)cs2)[C@@H](C)O)[C@H](O[C@@H]2O[C@H](CO)[C@H](O)[C@H](OC(N)=O)[C@@H]2O)[C@H](C)[C@@H]1C,57%
6,C/C=C/C=C1\C[C@H]2CO[C@H](O2)C1=O,103%
7,NC1=NN(c2ccccc2)C(=O)/C1=C/c1ccc(Cl)cc1,114%
8,O=C(CSc1nccc(Nc2ccc(S(=O)(=O)Nc3ccccn3)cc2)n1)c1ccc(Cl)cc1,81.2%
9,O=C(NC(Cc1ccccc1)C(=O)CCl)OCc1ccccc1 (configuration not stated),79.8%
10,Cc1cnc(N)nc1OCCNC(=O)c1cccc(-c2ccc(S(=O)(=O)Nc3ccc4c(c3)N(C(=O)C3CC3)CCC4)cc2)c1,36.8%
11,CCN1C(=O)N(CC)C2C1NN=c1s/c(=C\c3ccco3)c(=O)n12 (configuration not stated),13.8%
12,COc1cccc(O)c1/C=C(/C)c1ccc2c(OC)cccc2[o+]1,112%
13,S=c1nn[nH]c2ccccc12,117%
14,Cc1cn(-c2cc(NC(=O)c3cncc(C#Cc4cnc5ccc(O[C@@H]6CCOC6)nn45)c3)cc(C(F)(F)F)c2)cn1,-74.8% (active)
15,ClC1=C(Cl)C(Cl)=C(Cl)C1=Cc1ccc(Cl)cc1Cl,-74.9% (active)
16,COc1ccc(C2CC(c3ccc4ccccc4c3)=NN2c2nc(O)c(C3=c4cc(OC)ccc4=NC3=O)s2)cc1 (configuration not stated),-46.5% (active)
17,C=C1C(=O)O[C@H]2[C@H]1CC/C(COC(=O)n1ccnc1C)=C\CC[C@@]1(C)O[C@@H]21,76.4%
18,c1ccc(-c2[nH]c3ccccc3c2-c2ccccc2)cc1,84.1%
